Test [1] has as its system Human papillomavirus type 1a protein E7 (residues 44-93). The experiment in a line: small molecules binding HPV E7 44-93 – biochemical, small-molecule microarray, residues 44-93, 635 nm fluorescence, primary screen (AID 1108).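 Further: E7 fragment applied at 1 µg/mL in TBST for 1 h at 4 C; score combines spot fluorescence with its signal to noise ratio.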 Conditions: fluorescence 635 nm, higher = more signal.
A short description of test [2]: hepatitis C replication reporter changes, two-sided – Huh7 cells, luciferase reporter, HCV replication inhibitor project, primary screen (AID 1109).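 Further: huh7 hepatoma cells harbouring a luciferase neomycin HCV replicon reporter; luciferase luminescence as measure of HCV replicon replication; test concentration not given here.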 Conditions: Huh7 HCV replicon luciferase reporter, 48 h; higher = more signal.
Test [3] addresses Left-right determination factor 2 (Homo sapiens) (UniProt O00292). The experiment in a line: small molecules binding LEFTY2 protein – biochemical, small-molecule microarray, 635 nm fluorescence scan, primary screen (AID 1110). Conditions: higher = more signal.
Test [4] concerns the target Calmodulin-1 (Homo sapiens) (UniProt P0DP23). Nature of the test: small molecules binding calmodulin-1 with EGTA – biochemical, small-molecule microarray, Cy5-labelled CALM1, profiling panel (AID 1111).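 Further: labelled calmodulin applied in Tris saline Tween buffer holding calcium plus EGTA and DTT.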 As to conditions: Cy5-CALM1 binding fluorescence, higher = more signal.
For test [5] the target is unchanged. Nature of the test: small molecules binding Ca-loaded calmodulin-1 – biochemical, small-molecule microarray, Cy5-labelled CALM1, plus calcium, artefact control for SMM control-protein annotation, profiling panel (AID 1112).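 Further: score merges spot fluorescence with signal to noise from triplicate slides.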 Conditions: Cy5-CALM1 binding fluorescence, higher = more signal.
Test [6] can be described thus: probe aWnt5a binding to arrayed compounds – biochemical, biotinylated probe, 635/667 nm fluorescence, primary screen (AID 1113).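 Further: score merges 667 nm fluorescence intensity with signal-to-noise per printed feature.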 Conditions: small-molecule microarray, higher = more signal.
Test [7] in a line: probe aShh binding to arrayed compounds – biochemical, biotinylated probe, 635/667 nm fluorescence, primary screen (AID 1114).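 Further: probe is biotin-labelled aShh protein from a stem cell growth factor screen; measures binding of labelled protein to compounds printed on the slide; score merges feature fluorescence at 667 nm with signal-to-noise.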 Conditions: small-molecule microarray, higher = more signal.
The nature of test [8]: probe aNog binding to arrayed compounds – biochemical, biotinylated probe, 635/667 nm fluorescence, primary screen (AID 1115).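 Further: probe is biotinylated aNog protein used at 0.15 µg/mL for 1 h at 4 C; z-score combines 667 nm fluorescence of each spot with its signal to noise.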 Conditions: small-molecule microarray, higher = more signal.
The target in test [9] is Torsin-1A-interacting protein 1 (Homo sapiens) (UniProt Q5JTV8). Nature of the test: compound microarray binding of lysate hLAP1 – cell lysate, small-molecule microarray, COS7 lysate, 635/667 nm fluorescence, primary screen (AID 1116). As to conditions: 635 nm fluorescence, higher = more signal.
In test [10] the target is Alpha-bungarotoxin (Bungarus multicinctus) (UniProt P60615). Nature of the test: compounds binding labelled alpha-BTX control protein – biochemical, small-molecule microarray, Alexa647 label, 635/667 nm fluorescence, artefact control for SMM control protein annotation, profiling panel (AID 1117). As to conditions: alpha-BTX-A647 binding fluorescence, higher = more signal.

The results in this text go back to PubChem BioAssay.

Chain of Left-right determination factor 2 (Homo sapiens) (O00292 whole entry, looked up): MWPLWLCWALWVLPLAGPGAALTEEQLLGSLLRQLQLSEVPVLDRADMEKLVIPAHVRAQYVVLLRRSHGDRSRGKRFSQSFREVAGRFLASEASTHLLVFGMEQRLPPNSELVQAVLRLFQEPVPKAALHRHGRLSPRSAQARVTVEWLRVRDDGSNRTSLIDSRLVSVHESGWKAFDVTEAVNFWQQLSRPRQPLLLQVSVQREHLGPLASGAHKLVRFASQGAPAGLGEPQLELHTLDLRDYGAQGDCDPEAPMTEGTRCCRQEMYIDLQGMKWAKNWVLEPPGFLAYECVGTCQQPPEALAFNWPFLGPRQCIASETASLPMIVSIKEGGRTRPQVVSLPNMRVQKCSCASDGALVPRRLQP
Chain of Alpha-bungarotoxin (Bungarus multicinctus) (P60615 whole entry, looked up): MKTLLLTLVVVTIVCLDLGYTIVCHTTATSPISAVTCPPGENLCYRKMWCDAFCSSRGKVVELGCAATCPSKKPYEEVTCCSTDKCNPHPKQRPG
Chain of Torsin-1A-interacting protein 1 (Homo sapiens) (Q5JTV8 whole entry, looked up): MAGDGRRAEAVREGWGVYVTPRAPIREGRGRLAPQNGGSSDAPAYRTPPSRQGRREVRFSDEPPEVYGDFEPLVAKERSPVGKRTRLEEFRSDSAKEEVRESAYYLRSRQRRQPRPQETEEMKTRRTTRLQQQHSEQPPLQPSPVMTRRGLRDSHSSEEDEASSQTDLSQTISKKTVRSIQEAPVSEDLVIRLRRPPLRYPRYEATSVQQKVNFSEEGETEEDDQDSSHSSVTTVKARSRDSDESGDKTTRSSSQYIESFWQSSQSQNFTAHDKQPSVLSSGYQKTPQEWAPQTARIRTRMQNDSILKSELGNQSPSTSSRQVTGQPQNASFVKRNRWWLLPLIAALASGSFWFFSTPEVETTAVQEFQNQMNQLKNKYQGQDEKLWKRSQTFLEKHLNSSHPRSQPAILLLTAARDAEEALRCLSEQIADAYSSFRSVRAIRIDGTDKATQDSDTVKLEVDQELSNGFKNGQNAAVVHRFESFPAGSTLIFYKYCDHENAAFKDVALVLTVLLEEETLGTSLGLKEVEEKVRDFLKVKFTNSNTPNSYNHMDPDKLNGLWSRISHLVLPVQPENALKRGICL

Turning to `CC(C)=CCCC(C)=CCON=C1C[C@@H](O)[C@@H](O)[C@@H]2[C@@H]3C(=O)N(C(C)(C)C)C(=O)[C@@H]3CC[C@H]12`, the composite z-score in test [1] is 0.356; in test [3] it was 0.61; in test [4], -0.327; in test [5], -0.889; in test [6], -0.118; in test [7] it was -0.153. In addition, the composite z-score was -0.0446 in [8], 0.452 in [9] and 0.135 in test [10]. Further, the z-score in test [2] was 0.217.
For the compound `CCOC(=O)[C@H](CC(C)C)NC(=O)CCC1CC(OC(=O)NCc2cccc3ccccc23)CC2(CCCC(COC(=O)NCc3ccncc3)O2)O1` (stereo not given in full), the composite z-score in [1] is 1.38; in [3] it was 0.554; in [4], -0.118; in [5], -0.376; in [6], 0.0037; in test [7], -0.0146. The composite z-score was -0.036 in test [8], 0.526 in test [9] and 0.267 in [10]. Also, the z-score in test [2] is -1.
Consider `O=c1n(-c2ccccc2)c(=O)n2n1CC[C@@H]1C(=NOCc3ccccc3)[C@H]3O[C@H]3[C@@H](O)[C@@H]12`, for which the composite z-score in [1] was 0.0398; in test [3] it was 0.582; in [4] it was -0.608; in test [5] it was -0.879; in [6], -0.164; in test [7], -0.0035. For the same compound, the composite z-score in test [8] is -0.113; in test [9] it was 0.0741; in [10], 1.55. In test [2], this compound registered a z-score of -2.05.
Regarding `CO[C@@H]1COC(=O)[C@H](CCSC)NC(=O)CC=C[C@@H](C)COC(=O)[C@H](C)NC(=O)CC=C[C@H]1C`, the composite z-score was 0.677 in [1]; 1.19 in [3]; -0.886 in test [4]; -1.04 in test [5]; -0.0179 in [6]; -0.221 in test [7]. Also, the composite z-score is -0.0604 in test [8], -0.185 in [9] and -0.155 in test [10]. For the same compound, in test [2], the z-score was -0.62.
In the case of `CCO[C@H](c1cc(OC)cc([N+](=O)[O-])c1OC)[C@H](C)C=CCC(=O)OC`, the composite z-score in [1] was -0.679; in test [3] it was 0.46; in test [4] it was -0.432; in test [5], -1.36; in test [6], -0.248; in [7], -0.214. Also, the composite z-score in [8] is -0.0278; in test [9], 0.11; in test [10] it was -0.0356. This compound also had a z-score in test [2] of 0.265.
Regarding `C#CCCCON=C1C[C@@H](O)[C@@H](O)[C@@H]2[C@@H]3C(=O)N(Cc4ccccc4)C(=O)[C@@H]3CC[C@@H]12`, the composite z-score in test [1] was 0.0417; in [3] it was 0.26; in test [4], -0.274; in [5] it was -0.0051; in [6] it was -0.0236; in test [7] it was -0.253. Also, the composite z-score in test [8] is -0.133; in test [9], -0.194; in [10], -0.221. For the same compound, the z-score in [2] was found to be 0.858.
On to `CCOC(=O)NN=C1C[C@@H](O)[C@@H](O)[C@@H]2[C@@H]3C(=O)N(c4ccc(F)cc4F)C(=O)[C@@H]3CC[C@@H]12`, for which the composite z-score was 0.687 in test [1]; 0.292 in test [3]; -0.167 in test [4]; -0.205 in [5]; -0.0087 in test [6]; -0.108 in test [7]. The results for the composite z-score in [8], in test [9] and in test [10] were -0.213, 0.196 and -0.234, respectively. In addition, in [2], the z-score amounted to 0.0324.
On to `O=C(NN=C1C[C@@H](O)[C@@H](O)[C@@H]2[C@@H]3C(=O)N(C[C@@H]4CCCO4)C(=O)[C@@H]3CC[C@@H]12)OCc1ccccc1`, for which the composite z-score in test [1] is 0.457; in test [3], 0.686; in [4] it was -0.817; in [5], -1.51; in test [6] it was -0.243; in [7] it was 0.111. For the same compound, the composite z-score was -0.139 in test [8], -0.306 in [9] and -0.421 in [10]. The same compound returned a z-score in [2] of 0.246.
Consider `COC(=O)CC=C[C@@H](C)[C@@H](C=NOCC[C@@H]1C=C[C@H](OC(C)=O)[C@@H](COC(C)=O)O1)NS(=O)(=O)c1ccc(C)cc1`, for which the composite z-score was -0.0642 in [1]; 0.851 in test [3]; -0.879 in test [4]; -1.47 in test [5]; -0.0519 in test [6]; 0.0141 in test [7]. For the same compound, the composite z-score in test [8] is -0.429; in test [9] it was 0.164; in test [10], -0.0729. This compound also gave a z-score in test [2] of -1.45.
As for `O=C1OCCC=C1C(O)CCc1ccccc1` (stereo not given), the composite z-score in test [1] is -0.0602; in test [3], 0.791; in test [4], -0.818; in [5] it was -0.679; in test [6], -0.0981; in test [7], -0.13. The composite z-score in [8] was 0.0229; in test [9] it was 0.128; in test [10], 0.642. Further, in [2], the z-score is -0.364.
As for `CCOC(=O)[C@H](CC(C)C)NC(=O)CCC1CC(OC(=O)NCc2cccc3ccccc23)CC2(CCCC(COC(=O)NCCCN3CCCC3=O)O2)O1` (stereo not given in full), the composite z-score is 1.15 in [1]; 0.446 in test [3]; 0.446 in test [4]; -0.385 in [5]; -0.194 in [6]; -0.206 in test [7]. Moreover, the composite z-score is -0.467 in test [8], 0.196 in test [9] and 0.754 in [10]. Also, the z-score in [2] was -1.12.
As to `C[C@@H]1CC[C@H]2C(=O)O[C@@H](Cc3ccccc3)CN2[C@H]1c1ccc(Br)cc1`, the composite z-score in [1] is 0.712; in test [3], 0.276; in test [4] it was 0.134; in [5], 0.216; in [6], -0.118; in test [7] it was -0.221. For the same compound, the composite z-score in test [8] is -0.158; in [9] it was 0.579; in test [10], 0.198. The compound further came in with a z-score in test [2] of 0.166.
In the case of `CCOC(=O)CCN1C(=O)[C@H]2[C@H]3[C@H](O)[C@H](O)CC(=NOCC(C)C)[C@H]3CC[C@H]2C1=O`, the composite z-score in test [1] is -0.245; in test [3] it was 0.0607; in test [4] it was -0.271; in test [5], -0.26; in test [6], -0.0346; in test [7], -0.209. Further, the composite z-score in test [8] worked out at 0.0669; in test [9], 0.326; in [10], 0.797. The z-score in test [2] amounted to 0.453.
On to `CCOC(=O)[C@H](CC(C)C)NC(=O)CCC1CC(OC(=O)NCc2cccc3ccccc23)CC2(CCCC(COC(=O)NCc3cccc(C(F)(F)F)c3)O2)O1` (stereo not given in full), for which the composite z-score in test [1] was 0.0567; in [3], 0.67; in test [4], -0.333; in test [5], -0.568; in test [6], -0.0643; in test [7], -0.0626. In addition, the composite z-score in test [8] was -0.158; in test [9], -0.0162; in test [10], 0.157. The same compound came in with a z-score in [2] of 1.32.
As for `CCOC(=O)[C@H](CC(C)C)NC(=O)CCC1CC(OC(=O)NCCc2ccc(F)cc2)CC2(CCCC(COC(=O)NCC(c3ccccc3)c3ccccc3)O2)O1` (stereo not given in full), the composite z-score in test [1] is 0.776; in test [3], 0.319; in [4] it was 0.479; in test [5], -0.476; in test [6], -0.152; in test [7], -0.214. In addition, the composite z-score in test [8] is -0.501; in test [9] it was 0.145; in [10], 0.71. Further, the z-score in test [2] is 0.612.
Regarding `CO[C@@H]1C=CCC(=O)N[C@@H](C)C(=O)OC[C@@H](OC)[C@H](C)CCCC(=O)OC[C@H]1C`, the composite z-score in [1] is -2.89; in [3], 1.41; in [4] it was -1.23; in test [5], -2.04; in test [6], -0.0694; in test [7] it was -0.206. Moreover, the composite z-score in test [8] was -0.345; in test [9] it was 0.95; in test [10] it was -0.11. The compound also returned a z-score in [2] of -1.41.
In the case of `COc1ccc(COC(=O)NN=C2C[C@@H](O)[C@@H](O)[C@@H]3[C@@H]4C(=O)N(c5ccc(F)cc5F)C(=O)[C@@H]4CC[C@H]23)cc1`, the composite z-score in [1] was -0.246; in test [3], -0.551; in test [4], -0.252; in test [5], -0.318; in test [6] it was -0.169; in test [7] it was -0.0769. In addition, the composite z-score in [8] is -0.273; in test [9], -0.724; in test [10] it was 0.616. The z-score in test [2] was -0.107.
For the compound `C[n+]1ccc(-c2ccc(CO)cc2)cc1`, the composite z-score was -1.04 in test [1]; 0.616 in [3]; 0.468 in test [4]; 0.607 in test [5]; -0.117 in [6]; -0.0709 in test [7]. Further, the composite z-score in test [8] was -0.329; in test [9], 0.724; in test [10] it was 3.86. This compound also showed a z-score in test [2] of -0.0613.
